Measurements: PubChem BioAssay AID2158 (National Center for Advancing Translational Sciences (NCATS), 2009)
“And” between values parts separate entries of the source, which are not always exact repeats. Equal entries are not always repeated. Inconclusive results are not listed. The source made the active and inactive calls. The call rests on the fitted dose curve; in most records, active means well fitted inhibition curve with a large enough effect; inconclusive means small, poorly fitted or top-dose-only effect; inactive means no such curve, though single readings can be large or run the other way.

Molecular target: Cruzipain (Trypanosoma cruzi) (UniProt P25779)
Experiment: Confirmation qHTS Assay for Inhibitors of Cruzain; further: nearly all actives have a fitted effect of over 40% in size;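 on Activity change, negative = inhibition: plate controls were uninhibited enzyme control for no effect and buffer wells lacking enzyme for full effect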
Settings: purified cruzain, Z-FR-AMC fluorescence, 0.01% Triton
How it was run: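 Reaction progress from the 60 s rise in AMC fluorescence (ex 360, em 450 nm) after adding 2 uM Z-FR-AMC. Before this, 1.5 nM cruzain sat 15 min at room temperature with compound in pH 5.5 acetate buffer with 5 mM DTT and 0.01% Triton X-100.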
Potency means the concentration at half of the fitted maximal effect.

Sequence of Cruzipain (Trypanosoma cruzi) (P25779 123-467 limits assumed): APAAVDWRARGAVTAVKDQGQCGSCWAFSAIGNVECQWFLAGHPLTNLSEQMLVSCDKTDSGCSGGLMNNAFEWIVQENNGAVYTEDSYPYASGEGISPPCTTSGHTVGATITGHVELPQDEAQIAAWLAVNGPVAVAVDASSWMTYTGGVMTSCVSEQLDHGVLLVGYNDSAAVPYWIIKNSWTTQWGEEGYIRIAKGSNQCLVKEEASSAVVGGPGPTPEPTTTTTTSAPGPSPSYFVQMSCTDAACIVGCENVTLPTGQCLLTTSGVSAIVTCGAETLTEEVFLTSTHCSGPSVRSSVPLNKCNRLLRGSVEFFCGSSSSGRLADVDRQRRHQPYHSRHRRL

Potency, active:
CCNc1nc(C#N)nc(Nc2ccccc2)n1 0.708 µM, COc1cccc2c1[C@@H]1CN(CCCCn3c(=O)[nH]c4c(sc5ncc(-c6ccccc6)nc54)c3=O)C[C@@H]1CO2 15.8 µM, CNC(=O)c1ccc2nc(-c3ccco3)c(-c3ccco3)nc2c1 7.08 µM, CN(C)c1nc(C#N)nc(N2CCOCC2)n1 10 µM and 8.91 µM, COc1cc(NC(=O)C(OC(=O)CNC(=O)c2ccccc2)c2ccccc2)cc(C(F)(F)F)c1 (centres undefined) 31.6 µM, Cc1ccc(S(=O)(=O)N[C@@H](Cc2ccccc2)C(=O)CCl)cc1 14.1 µM and 28.2 µM, CCn1cnc2c(NCCc3cccnc3)nc(C#N)nc21 10 µM, CC1=CC(=NOC(=O)/C=C/c2ccccc2)C=C(C)C1=O 3.98 µM, CN1C(=O)/C(=N\OC(=O)c2cccc3ccccc23)c2ccccc21 10 µM, CCN(CCO)c1nc(SC)nc2c1sc1nc(-c3ccco3)c3c(c12)CCC3 17.8 µM, N#Cc1ccc(C(=O)NCC(=O)OC(C(=O)Nc2cc(C(F)(F)F)ccc2Cl)c2ccccc2)cc1 (centres undefined) 12.6 µM, COc1ccc(C(=O)COC(=O)CNC(=O)C2CCCCC2)c(OC)c1 14.1 µM, Cc1cccc(OCCCn2c(CCNC(=O)C3CCCCC3)nc3ccccc32)c1 794 nM and 708 nM, N#Cc1nc(Nc2ccc(F)cc2)nc(NC2CCCC2)n1 0.126 µM, CNc1oc(/C=C/c2cc(OC)c(OC)c(OC)c2)nc1C#N 15.8 µM, CCCCNC(=O)c1ccc2nc(-c3ccco3)c(-c3ccco3)nc2c1 7.94 µM, N#Cc1ccc(NC(=O)COC(=O)CNC(=O)C2CCCCC2)cc1 14.1 µM, CCc1ccc(OCCCCn2c(CCNC(=O)C3CCCCC3)nc3ccccc32)cc1 1.58 µM, O=c1cc(-c2ccccc2Cl)oc2c(NS(=O)(=O)c3cc(Cl)cc(Cl)c3O)ccc(O)c12 7.08 µM, CC(C)C[C@H](NC(=O)[C@@H]1O[C@H]1C(=O)O)C(=O)NCCCCN=C(N)N 0.112 µM, O=C(NCCc1nc2ccccc2n1CCCOc1ccc(Cl)cc1)C1CCCCC1 0.891 µM, Cc1cccc(C(=O)NCC(=O)OC(C(=O)Nc2cc(C(F)(F)F)ccc2Cl)c2ccccc2)c1 (centres undefined) 7.94 µM, COc1ccccc1C(=O)NCC(=O)OCC(=O)c1cccc2ccccc12 31.6 µM

Activity change, negative = inhibition, inactive:
Cc1ccccc1OCC(=O)NCC(=O)OCc1cccc2ccccc12 -2.79%, OCCN(CCO)c1ccc(C(c2ccccc2Cl)c2ccc(N(CCO)CCO)cc2Cl)c(Cl)c1 -15.5%, COc1cc(OC)c(-c2nn3c(-c4cc(C)[nH]n4)nnc3s2)cc1OC -21.4%, CCOc1ccc(-c2csc(NC(=O)c3ccc(S(=O)(=O)N4CCc5ccccc5C4)cc3)n2)cc1 -11%, N#CCSc1nc2scc(-c3cccs3)c2c(=O)n1CCc1ccccc1 -7.68%, CC(C)(C)OC(=O)Cc1nnc(-c2nc3ccccc3[nH]2)o1 -0.371%, Cc1ccc(O/C=C2/Nn3c(nnc3-c3cc(-c4ccccc4)n[nH]3)S2)cc1 -1.56%, O=C(CNC(=O)c1ccccc1)NCC(=O)OCC(=O)c1ccc2ccccc2c1 21.1%, N#CN1CCC(NC(=O)c2ccc(C(F)(F)F)cc2)CC1 -6.84%, Clc1ccccc1-c1nn2c(-c3cc(-c4ccccc4)n[nH]3)nnc2s1 -2.56%, Cc1ccc2[nH]c(=O)c(NC(N)=S)nc2c1 -16.5%, O=C(c1ccco1)N1CCN(c2ncnc3c2[nH]c2ccc(Cl)cc23)CC1 -37.6%, O=C(NCc1nnc(-c2cc3ccccc3[nH]2)o1)c1ccccc1 -2.11%, O=C(NCc1nnc(C(=O)Nc2ccc(C(F)(F)F)cc2Cl)o1)c1ccccc1 -7.13%, Cc1ccc2[nH]c(=O)c(CN(Cc3cccs3)Cc3nnnn3Cc3ccco3)cc2c1 -23%, N#CN1CCC(NS(=O)(=O)c2cccc(C(F)(F)F)c2)CC1 0.31%
